beta cell repl: inducers of MIN6 beta-cell proliferation, primary screen, ATP luminescence, uHTS; MIN6 cells proliferation, ATPlite luminescence, 48 h; cells starved in 0.2% serum; 100% = growth in 10% serum; proliferation, % at 10 µM; hit rate 0.29% among 330,000; AID 2380, 2010;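 active = compounds whose signal lies at least 3.5 SD above the mean of all wells on their plate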;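 note: 0% = DMSO-treated cells in low-serum medium and 100% = 10% serum control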
HSV augment: enhancers of HSV replication in host cells, fold increase, host cell viability. hit rate 0.005% among 220,000. HSV replication augmentation in cells. maximum fold increase; in the data active = maximum fold increase above about 1.5; tested in PC3 cells
V-ATPase pHluor: regulators of yeast V-ATPase proton pumping, primary screen, pHLuorin cytosolic pH fluorescence | AID 504577, 2011 | S. cerevisiae | response, % at 10 µM | hit rate 0.37% among 350,000; in the data active = response mostly above about 7.3%, no sharp cut-off; inactive = mostly below about 5.4%; note: actives read high
p-CIP stab down: p/CIP-EGFP fusion destabilizers, primary screen, fluorescence, F442A cells | Q05BA5 | decrease of EGFP signal, % at 10 µM | AID 1984, 2009 | hit rate 0.01% among 290,000 | 16 h;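 active = EGFP signal decrease of at least 30% at 10 µM or well 3 SD below plate mean, unless failing retest; inactive = the rest, including hits failing retest or dose response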
Cardio protect: cardioprotection against H2O2-induced cell death, primary screen, uHTS, H9c2 cells, ATPLite luminescence; H9c2 cardiomyocytes, H2O2 injury protection, 2 h; protection from H2O2 cell death, % at 20 µM; hit rate 0.63% among 360,000; AID 588492, 2011;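 active = compounds giving at least 50% protection of heart cells from peroxide-induced death in the single-dose screen, raw or plate-pattern-corrected value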;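 note: 0% = DMSO wells with peroxide and 100% = DMSO wells without peroxide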
Yeast superoxide: reduction of superoxide in aged yeast, primary screen, HTS | S. cerevisiae aged cells, superoxide DHE fluorescence; hits give low values | superoxide response (% of plate mean), % at 10 µM | hit rate 0.18% among 330,000;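 active = superoxide response under a set limit, about three screen SD below normal, cut at about 65% in these data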;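 note: yeast aged for seven days with compound at 30 °C before DHE staining; 100% = average MFI of all compound-treated wells on the plate with controls excluded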
Active calls of the source: *; i = inactive; . = not tested or not shown. The list is not random: actives were taken first. Their share in the collection is about 1.4%.

SMILES	beta cell repl	HSV augment	V-ATPase pHluor	p-CIP stab down	Cardio protect	Yeast superoxide
O=C1c2ccccc2C(=O)N1CSc1nnc(Nc2ccccc2)s1	-3	i	0	-2	-4	103
O=C(N/N=C\c1ccccn1)c1cccc(C(=O)N/N=C\c2ccccn2)n1	0	.	-4	.	54*	96
O=C(NN=Cc1ccc(O)cc1)c1ccccc1NS(=O)(=O)c1cccs1	-1	.	2	.	27	110
Cc1ccc(C)c2sc(N3CCN(C(=O)c4ccc([N+](=O)[O-])o4)CC3)nc12	-6	.	-5	.	-4	107
COc1ccccc1C(=O)NCC(=O)N/N=C/c1cc(Br)ccc1OC(=O)/C=C\c1ccco1	1	i	-3	-12	88*	83
CC(=O)c1c(C)[nH]c(C(=O)COC(=O)Cc2ccccc2F)c1C	-1	.	1	.	-6	90
Cc1ccc2cc(C)c3nnc(SCC(=O)Nc4nc5c(s4)CCCC5)n3c2c1	.	i	.	-15	.	.
Cc1nn(-c2ccccc2)c(C)c1/C=N/NC(=O)c1cc(-c2ccccc2)n[nH]1	-3	i	0	-7	75*	101
O=C(/C(=N/N=C/c1ccc(O)c(O)c1O)c1ccccc1)c1ccccc1	-3	i	-1	-25	58*	105
CC(=O)Nc1ccc(OCC(O)Cn2nc(C)c(Br)c2C)cc1 (configuration not stated)	0	i	-1	-2	7	81
CC(=O)Nc1cccc(NC(=O)c2cc(-c3cccnc3)nc3ccc(Cl)cc23)c1	-3	i	-3	2	65*	134
O=C(N/N=C/c1cn(-c2ccccc2)nc1-c1cccnc1)c1cccnc1	0	i	2	9	52*	67
COc1ccc(NC(=O)CCc2nc3ccccc3c(=O)[nH]2)cc1S(=O)(=O)N1CCCCC1	0	.	-2	.	93*	112
Cc1csc(Nc2cccc3ccccc23)n1	-2	i	4	4	-7	96
Cc1cccnc1Nc1nc(-c2ccc(O)c(O)c2)cs1	-4	i	-1	3	65*	83
COc1cc(/C=N/NC(=O)/C(=C\c2ccc([N+](=O)[O-])cc2)NC(=O)c2ccccc2)cc(OC)c1O	-2	i	-3	-4	16	98
Cc1ccccc1N=Cc1cc2c(cc1[N+](=O)[O-])OCO2	0	i	-1	0	62*	104
COc1ccc(/C=N/Nc2nc(N3CCCC3)nc(N3CCCC3)n2)cc1	.	i	-3	-3	33	92
CN(C)S(=O)(=O)c1ccc2[nH]cc(/C=C/c3nc4ccccc4c(=O)n3-c3ccccc3)c2c1	-2	i	-5	-13	66*	102
N#Cc1c(C(F)(F)F)cc(-c2cccs2)nc1SCc1ccc(Cl)nc1	-2	i	1	-7	-6	95
O=C(/C=C1\NC2(CCCC2)Cc2ccccc21)C(=O)N/N=C/c1ccc(O)c(O)c1	-4	i	1	-25	102*	98
O=C1OCCN1C(=O)[C@H]1[C@H](c2ccccc2)C(c2cccc(Cl)c2)=NN1c1ccc(Br)cc1	.	.	1	.	4	104
COc1ccc(C(C)=O)cc1COC(=O)Cc1n[nH]c(=O)c2ccccc12	0	i	1	-7	72*	i
O=C(CSc1ccc2ccccc2n1)N/N=C/c1ccc(O)cc1	-4	.	8	-5	-12	104
O=C(O)c1nn(CC(=O)N2CCN(c3ccccc3)CC2)c(=O)c2ccccc12	-2	.	0	-16	66*	92
SMILES	beta cell repl	HSV augment	V-ATPase pHluor	p-CIP stab down	Cardio protect	Yeast superoxide
O=c1[nH]nc(-c2ccc(NCCCO)c([N+](=O)[O-])c2)c2ccccc12	3	.	0	-5	58*	103
CC(NCC(=O)Nc1cc(S(=O)(=O)N2CCCCCC2)ccc1Cl)c1ccccc1 (configuration not stated)	-6	i	0	-7	-19	116
CC1=CCC2C(=O)N(c3ccc(OC(=O)c4ccco4)cc3)C(=O)C2C1 (configuration not stated)	-2	i	0	-11	-1	97
NC(=O)c1nsc(C(=O)N(c2ccccc2F)C(C(=O)NCc2ccccc2)c2ccc(O)cc2)c1N (configuration not stated)	0	.	-51	-8	51*	89
CCCc1cc(N2CCN(C(=O)c3ccco3)CC2)n2c(nc3ccccc32)c1C#N	2	i	1	-3	55*	99
CC(NC(=O)Cc1ccccc1)C(=O)O (configuration not stated)	-1	.	1	.	1	100
CCCCN(CC)S(=O)(=O)c1ccc(C(=O)Nc2nnc(CSC)o2)cc1	-2	i	8	-3	15	97
Cc1ccc(S(=O)(=O)ON2C(=O)c3ccccc3C2=O)c(C)c1	.	i	8.1*	9	-9	82
CC1Cc2ccccc2N1C(=O)CN1CCC(C(N)=O)CC1 (configuration not stated)	-3	i	-2	-7	-3	99
O=C(Cc1cccc2ccccc12)N1CCCc2ccccc21	0	i	-1	-36	-1	95
Cc1nn(-c2ccccc2)c2nc(C(Cl)(Cl)Cl)[nH]c(=O)c12	-2	i	2	-3	-10	124
COc1ccc(S(=O)(=O)n2nc(OC(=O)c3cccs3)cc2NC(=O)c2cccs2)cc1	-4	i	-2	0	-5	94
Cc1ccc(Cn2c(=N)n(CC(=O)c3ccccc3)c3ccccc32)cc1	-6	i	6	-11	-34	101
O=C1C(Cl)=C(Nc2ccc3cn[nH]c3c2)C(=O)c2ccccc21	.	i	1	59*	-19	143
CCOC(=O)N1CCC(N2Cc3cccc(C(=O)Nc4ccc(OC)c(OC)c4)c3C2=O)CC1	-1	i	-4	-5	50*	77
FC(F)(F)c1ccc(-c2csc(-c3ccno3)n2)cc1	-3	i	-4	11	-1	95
COC(=O)c1cc(C(=O)OCC(=O)N2c3ccccc3NC(=O)C2(C)C)cc([N+](=O)[O-])c1	4	i	0	7	58*	100
COC(=O)c1ccc2c(=O)[nH]c(COC(=O)c3[nH]c(C)c(C(C)=O)c3C)nc2c1	4	.	-7	.	72*	93
c1ccc(-c2csc3ncnc(NCc4ccccn4)c23)cc1	-1	i	22*	-11	-10	88
CCN(CC)C(=O)c1ccc(-c2nnc(Nc3ccc(C(=O)N(C)C)cc3)c3ccccc23)cc1	-3	.	-6	-4	13	110
Clc1ccccc1-c1nnc2sc(-c3ccc4c(c3)OCO4)nn12	-4	i	16*	5	3	125
Cc1nn(C)cc1C(C(=O)NC1CCCCC1)N(C(=O)Cc1cccs1)c1ccc(Cl)cc1 (configuration not stated)	-2	i	4	-1	55*	103

Source: PubChem
